TDP1 block: blocks human tyrosyl-DNA phosphodiesterase 1. hit rate 0.28% among 350,000. recombinant TDP1, AlphaScreen DNA substrate cleavage. AID 485290. Potency, µM (series often up to 130 µM), usual class: inhibitors. Q9NUW8; further: nearly all actives have a fitted effect of over 40% in size
Target sequence (Q9NUW8 whole entry, looked up): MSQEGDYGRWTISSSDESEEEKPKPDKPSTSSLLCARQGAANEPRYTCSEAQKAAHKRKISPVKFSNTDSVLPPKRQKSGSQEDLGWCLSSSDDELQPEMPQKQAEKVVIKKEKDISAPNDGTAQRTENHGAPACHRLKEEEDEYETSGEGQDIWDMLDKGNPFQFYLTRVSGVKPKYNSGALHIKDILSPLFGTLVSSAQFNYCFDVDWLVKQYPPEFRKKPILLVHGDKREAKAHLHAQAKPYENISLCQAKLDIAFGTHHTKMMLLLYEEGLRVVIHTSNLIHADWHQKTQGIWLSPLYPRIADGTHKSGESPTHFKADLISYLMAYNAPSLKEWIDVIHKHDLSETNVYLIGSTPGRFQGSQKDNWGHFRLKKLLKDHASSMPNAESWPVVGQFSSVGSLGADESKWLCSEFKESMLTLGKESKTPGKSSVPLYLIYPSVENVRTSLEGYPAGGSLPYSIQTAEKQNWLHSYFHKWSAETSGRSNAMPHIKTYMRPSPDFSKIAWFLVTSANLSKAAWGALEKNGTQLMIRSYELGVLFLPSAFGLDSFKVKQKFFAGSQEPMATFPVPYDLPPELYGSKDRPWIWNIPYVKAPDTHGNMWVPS
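Enzyme-compound mixtures sat 15 min at room temperature, followed by a 5 min reaction with 15 nM final substrate and 10 min with AlphaScreen beads. Recombinant human Tdp1 was used at 1 nM final.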
TDP1 cell CPT: DT40-hTDP1 cell growth loss with CPT | hit rate 12% among 420,000 | Potency, µM (doses to about 46.2 µM), actives largely listed as inhibitors | chicken DT40 Tdp1-/-;hTDP1 cells + 20 nM CPT, ATP luminescence, 48 h; further: nearly all actives have a fitted effect of over 55% in size
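Chicken DT40 Tdp1-/- cells complemented with human TDP1, 400 cells/well, exposed to compounds plus 20 nM camptothecin for at least 48 h at 37 C; viability read as ATP content by CellTiter-Glo luminescence.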
ELG1 repair inh: inhibitors of ELG1-dependent DNA repair in HEK293T cells; hit rate 2.3% among 330,000; Potency, µM (doses to about 46.1 µM), most hits filed as inhibitors; HEK293T ELG1-luciferase reporter, luminescence, 16 h; DNA damage induced by 5-fluorouridine; further: nearly all actives have a fitted effect of over 55% in size
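Luminescence from the luciferase reporter, measured 30 min after ONE-Glo reagent at room temperature, was the read-out. Beforehand, 2,000 cells per well were exposed for 16 hr at 37 °C to 5-fluorouridine together with compound or vehicle.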
Giardia kill: Giardia lamblia killing. activity change, % at 7.66 µM, hits read low. AID 540267. hit rate 0.15% among 340,000. Giardia lamblia trophozoite viability; in the data active means activity change below about -80%; inconclusive means between about -30% and that limit;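 further: parasites exposed to compound for two days anaerobically before the ATP read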
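ATP-content bioluminescence gauges trophozoite survival. Cells (100/well) receive compound and incubate anaerobically for 48 hrs at 37 deg C; detection reagent follows for 15-30 min at room temperature.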
IL-1B inflam inh: blocks inflammasome-driven IL-1 beta release; hit rate 4.7% among 360,000; THP-1 LPS/ATP IL-1B secretion, AlphaLISA, 16 h; stronger effect = lower value; activity change, % at 57.5 µM; AID 743279; in the data active means activity change below about -50%; inconclusive means mostly about -30% to -49%
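THP-1 cells pretreated 1 hr with compounds (up to 57.5 uM final), then stimulated with LPS (250 ng/mL final) plus ATP (1.25 mM final); secreted IL-1B measured by AlphaLISA after 16 hr, decreased signal indicating inhibition.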
TDP1 cell noCPT: qHTS for Inhibitors of human tyrosyl-DNA phosphodiesterase 1 (TDP1): qHTS in cells in absence of CPT; DT40 Tdp1-/- hTDP1 cells, no CPT, ATP luminescence, 48 h; Potency, µM (series often up to 46.2 µM), hits mostly inhibitors; hit rate 15% among 420,000; AID 686978, 2013; further: nearly all actives have a fitted effect of over 55% in size
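Stably hTDP1-transfected Tdp1-null chicken DT40 cells were treated with library compounds minus camptothecin and grown for at least 48 hr at 37 °C, after which cellular ATP was quantified by luminescence.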
Numbers stand for hits; 0 = inactive; ? = inconclusive; - = no result given; [ ] = remark or other dose. The list is not random: actives were taken first. Their share in the collection is about 19%. Unless noted, the call rests on the fitted dose curve; in most records, active means well fitted curve in the direction sought with a large enough effect; inconclusive means small, poorly fitted or top-dose-only effect, or another doubt; inactive means no such curve, though single readings can be large; an effect the other way counts as inactive or inconclusive.

SMILES | TDP1 block | TDP1 cell CPT | ELG1 repair inh | Giardia kill | IL-1B inflam inh | TDP1 cell noCPT
CC1(C)CC(=O)N(c2cc(Cl)ccc2Cl)C(=O)C1 | - | 0 | ? | 0 | 0 | 0
Cc1onc(-c2ccccc2Cl)c1C(=O)NC1CCCCCC1 | - | 25.9µM | 0 | 0 | 0 | 16.4µM
CCc1c(C)nc2cc(-c3ccc(OC)cc3)[nH]n2c1=O | 0 | 20.6µM | ? | 0 | 0 | 14.6µM
COc1cccc(C(=O)NCCc2csc3nc(-c4ccccc4F)nn23)c1OC | 0 | 25.9µM | - | - | - | 14.6µM
CCOC(=O)N1CCN(C(=O)C2CCN(S(=O)(=O)c3c(C)cc(C)cc3C)CC2)CC1 | 0 | ? | ? | 0 | 0 | 18µM
O=C(Cc1cccc(C(F)(F)F)c1)NCc1cccc(Cl)c1 | 0 | 0 | 0 | 0 | 0 | ?
COc1ccc(S(=O)(=O)NC2CCCCC2)cc1-n1cnnn1 | 0 | 0 | 0 | 0 | 0 | 20.6µM
COc1ccc(CNC(=O)c2ccc(-c3ccccc3)cc2)cc1 | 0 | 0 | ? | 0 | 0 | 0
O=C(CSc1nc(-c2ccccc2)cn1-c1ccccc1)Nc1ccccc1 | 0 | ? | - | - | - | ?
Cc1ccccc1CN1C(=O)c2ccccc2Sc2ccc(C(=O)NC(C)c3ccccc3)cc21 (stereo not given) | 0 | ? | - | - | - | ?
CN(C)c1nc(Nc2ccc(F)cc2)nc(Oc2ccc(F)cc2)n1 | - | ? | 0 | 0 | 0 | ?
CC(C)OCCCNC(=O)CN1C(=O)c2ccccc2Sc2ncccc21 | 0 | 0 | - | - | - | 0
COc1cccc(-c2cc(C(=O)N3CCN(Cc4ccccc4)CC3)no2)c1 | 0 | 0 | 0 | 0 | 0 | 0
Cc1ccc(C(=O)N2CCCC(N3CCN(c4cccc(C(F)(F)F)c4)CC3)C2)s1 (stereo not given) | 0 | 1.3µM | ? | 0 | 0 | 6.5µM
O=C(NCc1cccnc1)c1ccc(NS(=O)(=O)c2ccccc2)cc1 | 3.55µM | 0 | 0 | 0 | 0 | 0
CC(Nc1nc(-c2ccccc2)nc2ccccc12)c1ccccc1 (stereo not given) | 0 | ? | ? | 0 | 0 | ?
CCC(CC)C(=O)Nc1cccc(C(=O)c2ccccc2)c1 | 0 | 0 | 0 | 0 | 0 | ?
CCNc1nc(OC)nc(N(OC)S(=O)(=O)c2ccc(C)cc2)n1 | - | 0 | ? | 0 | 0 | 0
Cc1[nH]n(-c2ccccc2)c(=O)c1/C=N/NC(=O)COc1ccccc1[N+](=O)[O-] | 0 | 5.8µM | 0 | 0 | 0 | 4.6µM
O=C(C[n+]1ccccc1)Nc1ccc(Oc2ccccc2)cc1 | 0 | 11.6µM | 0 | 0 | ? | ?
CCOc1ccc(CCN2C(=O)C(=O)N([C@@H](CC(C)C)CN3CCC[C@H]3CN3C(=O)C(=O)NC[C@@H]3Cc3ccc(O)cc3)C[C@@H]2Cc2ccccc2)cc1 | - | ? | - | - | 0 | 16µM
CCc1ccc(CNC(=O)c2ccc3nc(SCc4ccc(F)cc4)n(C)c3c2)cc1 | 0 | 14.6µM | - | - | - | 20.6µM
CCSc1nnc(NC(=O)CSc2nc(CC)nc3c2c(=O)n(C)c(=O)n3C)s1 | 0 | 16.4µM | ? | 0 | 0 | 14.6µM
